This passage reports sensor-assay potency score (higher = more potent) results from the OligoGym collection.
Also: reference of the scale not given here.

One assay addresses SEZ6L. Nature of the assay: pooled miR-30 sensor sort-seq; sequence = guide strand. The conditions noted are these: shRNA.
The sequence TTGTCATGCAGCAACAGCCTCT registered a sensor-assay potency score (higher = more potent) of -0.492.
Sequence TGGATATCTAAGAAGATCCGTT yielded a sensor-assay potency score (higher = more potent) of -0.621.
Consider TGGAATAGTAGCGACATCTTGT, for which the sensor-assay potency score (higher = more potent) was -0.571.
Same read-out and setting: for TTGGTATCCATTTTCAGGCAGC the value was -0.526; for TCGAGTGATCCACCTCTCCGGG, -1.
As for TTGGAGAAGCTCACACTGCAGA, the sensor-assay potency score (higher = more potent) is -0.466.
The same measure, in the same setting: for TAATTTTCTCACAAAATGGGGG the value was -0.33.
The same measure, in the same setting: in the case of TTATAGGTCGGGTCGGATGTAG it was -0.637; in that of TCCAGATACAATCTTCACCTTC, -0.983; in that of TAGACTGTCACGTTGTATGTGC, 0.1.

The next assay addresses SFRP4. The assay is described as above. Conditions: shRNA.
The sequence TTGGCATGAATAACATAGCTGT displayed a sensor-assay potency score (higher = more potent) of -0.164.
Same read-out and setting: for TTTTCAAGAAGCATCATCCTTG the value was 0.0999; for TTTTCTTCTTGTCCTGAACTGT, -0.361.
Consider TATCCACTTAACATCCTCCGGG, for which the sensor-assay potency score (higher = more potent) amounted to 0.611.
Consider TAGACAGGCAGCTCGTCGCAGG, for which the sensor-assay potency score (higher = more potent) was -0.454.
With TTTTACACTTGCACCGATCGGG, the sensor-assay potency score (higher = more potent) was found to be 0.497.
In turn, TATGGATCTTTTACTAAGCTGA had a sensor-assay potency score (higher = more potent) of -0.661.
For the sequence TTTACATCCACCACCGTTGTGA, the sensor-assay potency score (higher = more potent) was found to be 0.315.
The same measure, in the same setting: for TTGTCCTGAACTGTTCTCCGCT the value was 0.199.
TTTACTAAGCTGATCTCTCCAT showed a sensor-assay potency score (higher = more potent) of -0.0154.
As for TTACTAAGCTGATCTCTCCATT, the sensor-assay potency score (higher = more potent) is -0.515.
On the same count and under the same terms, for TTTACACTTGCACCGATCGGGG the value was -0.824.

The next assay has as its target SFT2D2. Described as above. The conditions noted are these: shRNA.
TATAGCAAAACACGCAATGAAG registered a sensor-assay potency score (higher = more potent) of -1.77.
In turn, AAGAGGTGTAGTCCCTTCCTGG yielded a sensor-assay potency score (higher = more potent) of -1.12.
TGATAGTTGCAATCAAACGAGT: the sensor-assay potency score (higher = more potent) was -0.692.
Turning to TTGCAATCAAACGAGTAGGCTC, the sensor-assay potency score (higher = more potent) was -0.3.
As to TTTATCCTGGTACTCCAGCTTA, the sensor-assay potency score (higher = more potent) is -0.866.
The same measure, in the same setting: for TGCAAAACACAACAGCACCATG the value was -1.45; for ATCACAAGCAACACATTGCTGC, -0.583.
Still for that read-out and setting: for TACAAAACTGTCCACCAGCTTC the value was -0.963; for TTATCCTGGTACTCCAGCTTAA, -1.39.
On to TTAATGAAGATGCCTCAACAAC, for which the sensor-assay potency score (higher = more potent) is -1.49.
On the same count and under the same terms, for TCAAACATTCGCTTCAGCTGTT the value was 0.727.

The target in another assay is SFTA2. Described as above. Conditions: shRNA.
In the case of TTCCATGTGAGCTGCCAAGGAG, the sensor-assay potency score (higher = more potent) is -0.915.
For the sequence TCAGTTGCAAAGTCATACCCGG, the sensor-assay potency score (higher = more potent) came out at 0.0994.
The same measure, in the same setting: for TCCATGTGAGCTGCCAAGGAGG the value was -1.63; for TGGAGGGTGACGCTGGTCCCTG, -1.43; for ATTTGTCAGAAAAGACTCCTTC, 0.636.
Same read-out and setting: for TGTCAGAAAAGACTCCTTCAGC the value was -0.402; for AATTTGTCAGAAAAGACTCCTT, -0.354.
